Measurements: PubChem BioAssay (NCATS)
Records with an inconclusive call do not appear. A call without a number means that no potency is given here. The source made the active and inactive calls. The call rests on the fitted dose curve; in most records, active means well fitted inhibition curve with a large enough effect; inconclusive means small, poorly fitted or top-dose-only effect; inactive means flat fitted curve, though single readings scatter.

test system: TAB165; assay: qHTS profiling for inhibitors of Plasmodium falciparum proliferation (AID 504749); further: nearly all actives have a fitted effect of over 60% in size; details: P. falciparum in erythrocytes, SYBR Green DNA, 72 h; series mostly up to 28.7 µM
Outline: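 In a 72 h erythrocytic culture (37 C, humidified, 5% CO2) at 2.5% hematocrit and 0.3% starting parasitemia, compounds were tested; SYBR Green I in detergent lysis buffer stained parasite DNA overnight.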
Potency means the concentration at half of the fitted maximal effect.

Structure (SMILES) | Potency
CC(C)(C)c1cc(O)ccc1O | 10 µM (active)
F/C(COc1ccc2c(c1)[nH]c1ccccc12)=C1/CN2CCC1CC2 | 4.47 µM (active)
CCOC(=O)c1ccccc1C(=O)OCC | inactive
OC(c1ccccc1)(c1ccccc1)C1CN2CCC1CC2 (stereo not given) | inactive
c1ccc(C2(N3CCCC3)CCCCC2)cc1 | 12.6 µM (active)
CCCC(C)(COC(N)=O)COC(=O)NC1CC1 (stereo not given) | inactive
CCN(CC)C(=O)/C(Cl)=C(\C)OP(=O)(OC)OC | inactive
CN1[C@@H]2CC[C@H]1CC(OC1c3ccccc3CCc3ccccc31)C2 (stereo not given in full) | 3.98 µM (active)
CCCC(=O)OC(C(Cl)(Cl)Cl)P(=O)(OC)OC (stereo not given) | inactive
CCOP(=O)(OCC)O/C(=C/Cl)c1ccc(Cl)cc1Cl | inactive
O=C(CS(=O)C(c1ccccc1)c1ccccc1)NO (stereo not given) | inactive
C=CCN=C=S | inactive
CC(N)Cc1ccc(O)cc1 (stereo not given) | inactive
c1cc2c(c(NC3=NCCN3)c1)CCCC2 | inactive
O=C(NCNC(=O)NC1C(=O)NC(=O)N1CO)NC1C(=O)NC(=O)N1CO (stereo not given) | inactive
CCC1C(C)=NN=C(c2ccc(OC)c(OC)c2)c2cc(OC)c(OC)cc21 (stereo not given) | inactive
C/C(=C\c1csc(C)n1)[C@@H]1C[C@@H]2O[C@]2(C)CCC[C@H](C)[C@H](O)[C@@H](C)C(=O)C(C)(C)[C@@H](O)CC(=O)O1 | 0.0022 µM (active)
CCCN1CCCC2Cc3[nH]ncc3CC21 (stereo not given) | inactive
CCC(C)(S(=O)(=O)CC)S(=O)(=O)CC | inactive
COc1ccc2c(c1OC)C(=O)OC2C1c2cc3c(cc2CCN1C)OCO3 (stereo not given) | inactive
